From the supplement of paper PMC10338343
± gives the standard deviation.

Key:
[1] = tested on: MILI (PIWIL2) piRISC loaded with piRNA #1 (26 nt); assay: pre-steady-state target cleavage rate (min^-1); guide: piRNA #1 5'p-UGAGGUAGUAGGUUGUAUAGUAUCCA; higher = faster piRNA-guided slicing of the target; settings: auxiliary factor: 500 nM mouse GTSF1;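 also: 1 nM active piRISC with 0.1 nM target library at 33 °C single turnover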
Procedure, shortened: (§1)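 The pre-steady-state cleavage rate was derived from a burst-and-steady-state fit of Cleave-'n-Seq data. For these assays, 1 nM active affinity-purified piRISC loaded with a single synthetic guide was mixed with […] a transcribed, DNA-blocked target RNA library in HEPES–potassium acetate buffer at 33 °C, with or without 500 nM GTSF1 partner protein, for 0–8 or 0–960 min. Sequencing counts of uncleaved targets were normalised to depth and to weakly complementary targets, and k3 was capped at 0.0001 min^-1 after three trials were pooled.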

[2] = tested on: EfPiwi piRISC loaded with piRNA #1 (26 nt); assay: pre-steady-state target cleavage rate (min^-1); auxiliary factor: 500 nM Ephydatia muelleri Gtsf1; guide: piRNA #1 5'p-UGAGGUAGUAGGUUGUAUAGUAUCCA; MIWI and MILI are mouse PIWI proteins and EfPiwi is from a freshwater sponge; tags in brackets are library labels; higher = faster piRNA-guided slicing of the target
Procedure, shortened: as §1

Sequence | pre-steady-state target cleavage rate [1] | pre-steady-state target cleavage rate [2]
GGAGAGGAUACAUAUACAACCUACUACCUCA | 0.104 ± 0.0078 | 0.0587 ± 0.024
GGAGACGAUACUAUACUACCUACUACCUGA | 0.167 ± 0.021 | 0.00446 ± 0.0021
GGAGACCUAUCUAUACAACCUACUACUUCA | 0.0866 ± 0.0097 | 0.0119 ± 0.0067
GGAGACGAUACUAUACAACGUAGUACCUCA | 0.00546 ± 0.0032 | 0.00274 ± 0.0012
GGAGACGAUACUAUUCAACCUACUACCUGA | 0.105 ± 0.017 | 0.00421 ± 0.0019
GGAGUGGAUACUAUACAACCUACCACCUCA | 0.0748 ± 0.01 | 0.00271 ± 0.0014
GGAGACCAUAGAUUACAACCUACUACCUCA | 0.0355 ± 0.0071 | 0.00655 ± 0.0034
GGAGACGAUACUAUACAAACUACUACCUCA | 0.245 ± 0.015 | 0.00656 ± 0.0025
GGAGACGAUACUAUACAACCUACUACCGUCA | 0.125 ± 0.023 | 0.00873 ± 0.0037
GGAGACCUAACUAUACGACCUACUACCUCA | 0.0254 ± 0.011 | 0.00758 ± 0.0045
GGAGACGAUACUAUACAACCUACUACCGCA | 0.161 ± 0.021 | 0.00926 ± 0.0033
GGAGACCUUACAUACAACCUACUACCUCA | 0.0259 ± 0.0067 | 0.00863 ± 0.0045
GGAGUGGAUAGUAUACAAGCUACUACCUCA | 0.0697 ± 0.01 | 0.00224 ± 0.0021
GGAGAGGAAACUAUACUACCUACUACCUCA | 0.239 ± 0.025 | 0.00544 ± 0.0027
GGAGACCUUACUAUUCAACCUACUACCUCA | 0.15 ± 0.012 | 0.00413 ± 0.0039
GGAGAGGAUACUAUACAACCUACUACCCCA | 0.119 ± 0.02 | 0.00713 ± 0.0022
GGAGAGGUUACUAUACAACCUACUUCCUCA | 0.00348 ± 0.0029 | 0.0033 ± 0.002
GGAGACCAUACUAUACAACCUACUACCUA | 0.125 ± 0.016 | 0.0149 ± 0.0065
GGAGACCAUACUAUACAAGGUACUACCUCA | 0.0713 ± 0.0087 | 0.00335 ± 0.0029
GGAGACGAUACUAUACAACCUACUAGCUGA | 0.0101 ± 0.0055 | 0.00481 ± 0.0027
GGAGAGGAUACAAUACAACCUACUACGUCA | 0.0443 ± 0.0068 | 0.00333 ± 0.0019
GGAGACCUAACUAUACAACCUACUAUCUCA | 0.0721 ± 0.017 | 0.0057 ± 0.003
GGAGUGGAUACUAUACUACCUACUACCUCA | 0.196 ± 0.0088 | 0.00816 ± 0.0037
GGAGAGGAUACUAUAGAUCCUACUACCUCA | 0.242 ± 0.024 | 0.00654 ± 0.0034
GGAGUGGAUACAAUACAACCUACAACCUCA | 0.0772 ± 0.01 | 0.00248 ± 0.0013
GGAGACCUUACUACACAACCUACUACCUCA | 0.126 ± 0.017 | 0.00432 ± 0.0039
GGAGUGGAUACUAAACAACCUACUACCACA | 0.113 ± 0.011 | 0.003 ± 0.0021
GGAGACGAUACUAUACAACCUACUACCAGA | 0.125 ± 0.02 | 0.00503 ± 0.0015
GGAGACCUCACUAUACAACCUACUACCUCA | 0.252 ± 0.029 | 0.0184 ± 0.0086
GGAGAGGACUACUAUACAACCUACUACCUCA | 0.186 ± 0.016 | 0.00553 ± 0.0037
